The full ranking holds about 33,000 sequences; the median of “E-score (-0.5 to 0.5)” is about -0.012, and the highest 2% start at about 0.29. The entries come from a sample that favours the highest values as a whole.
biological target: T1, Ybr033w (UniProt P38073); assay: PBM E-score (8-mer binding enrichment) (E-score (-0.5 to 0.5)); higher = stronger / more preferred TF binding; conditions: protein concentration: 200 nM; construct: GST-full length
T1 sequence: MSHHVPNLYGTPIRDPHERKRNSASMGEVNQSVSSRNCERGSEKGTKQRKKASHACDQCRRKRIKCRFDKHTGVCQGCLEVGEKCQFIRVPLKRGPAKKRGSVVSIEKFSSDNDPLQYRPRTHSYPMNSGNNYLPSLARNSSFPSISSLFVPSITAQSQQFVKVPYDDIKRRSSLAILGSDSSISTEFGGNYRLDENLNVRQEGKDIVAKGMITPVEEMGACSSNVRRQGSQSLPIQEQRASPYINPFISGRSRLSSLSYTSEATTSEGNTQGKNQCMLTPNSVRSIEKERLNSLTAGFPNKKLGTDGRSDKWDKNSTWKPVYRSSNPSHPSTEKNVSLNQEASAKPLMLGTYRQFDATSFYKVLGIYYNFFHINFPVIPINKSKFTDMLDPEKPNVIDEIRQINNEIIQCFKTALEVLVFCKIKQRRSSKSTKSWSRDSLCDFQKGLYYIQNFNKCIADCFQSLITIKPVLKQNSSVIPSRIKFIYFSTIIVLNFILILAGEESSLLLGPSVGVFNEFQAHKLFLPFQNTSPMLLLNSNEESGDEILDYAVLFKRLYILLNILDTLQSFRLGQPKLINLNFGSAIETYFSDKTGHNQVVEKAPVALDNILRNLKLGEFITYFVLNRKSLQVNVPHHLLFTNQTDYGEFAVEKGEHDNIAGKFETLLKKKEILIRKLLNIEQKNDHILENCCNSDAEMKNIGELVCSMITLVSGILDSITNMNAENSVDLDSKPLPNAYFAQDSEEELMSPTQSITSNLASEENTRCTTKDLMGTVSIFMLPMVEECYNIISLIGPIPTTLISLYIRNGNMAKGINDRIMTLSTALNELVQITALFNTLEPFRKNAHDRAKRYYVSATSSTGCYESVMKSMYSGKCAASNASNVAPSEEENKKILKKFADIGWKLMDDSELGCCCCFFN
Procedure: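 Universal 'all 10-mer' protein binding microarrays (Agilent AMADID 015681) probed with GST-tagged S. cerevisiae TFs (full-length or DBD) made by in vitro transcription/translation (PURExpress), about 100-200 nM. Bound TF was detected with fluorescent anti-GST. Each ungapped 8-mer (which stands for itself and its reverse complement) is scored by the PBM enrichment score (E-score), a modified Wilcoxon-Mann-Whitney statistic from -0.5 to +0.5, computed with the Universal PBM Analysis Suite. Scale: above 0.35 generally sequence-specific binding.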

Sequence	PBM E-score
AAATAGTC	0.0679
AGATAGGA	0.00058
AGCCCAGC	-0.2
CGGAAATA	0.433
TGTCCACA	0.134
CTTCCGGA	0.274
CTTCTCCA	-0.214
ATTTAATA	0.325
GTTAATAA	0.329
CGGAAGAC	0.00735
AGGAAGAC	-0.214
AAGGAAAT	0.185
AGCTCTGG	-0.197
CTGGAGAA	-0.115
ATGAGGGG	-0.206
ACGATCTA	-0.0695
ATAATTGG	0.157
GAACTTCA	0.0447
GTTAAAGA	0.182
CCGGATTA	0.34
ATGTGGCG	-0.018
AAATTATT	0.417
AATACAAA	0.302
CCTTAGCG	-0.178
GAAAGCGA	0.101

Sequence	PBM E-score
CAGATAAA	0.194
ATAATTAG	0.272
AGGATTAA	0.361
GACGGAAA	0.227
GAAAATAC	0.252
GCTGCAGA	-0.101
ATTCTGAA	0.187
AATTTACA	0.134
CGTATAGC	-0.0573
CATTACAA	0.19
GTACCACA	0.121
GATTATAA	0.172
GCGGAAGA	0.236
AATAATAG	0.202
ACGGATAA	0.276
CTGCGTGA	0.0319
CGTATAAC	0.0815
AAACTTCA	0.293
ATTAAAAA	0.297
CAGTGATA	0.0511
ACTAATAA	0.276
AATATATA	0.277
ATAATTTA	0.338
CCGGAATA	0.412
AAATTGTA	0.22

Sequence	PBM E-score
AATTAGTC	0.212
GAGAACTA	0.101
AATATCAA	0.233
GAAAAAAA	0.37
AGTTTTTC	0.295
CGTAATTC	0.0565
CCGCTTGA	-0.162
ATTCCACG	-0.0625
AAATATTG	0.274
TAGTATCA	0.319
ACCCCCTG	-0.454
AGTATTAG	0.174
TATATTCA	0.303
ACAAAAGT	0.0857
AAATACTC	0.316
CCTAAATA	0.118
ATTATTCG	0.328
GAGCCCAC	-0.27
AGAATATG	0.229
CAGGTGAA	0.0712
AGTAATTG	0.129
ACTAATTC	0.221
AAGATAAA	0.257
AACCTGGT	0.0823
CAGGCGGA	0.122

Sequence	PBM E-score
CAGGTAGG	-0.052
AATCAATC	0.0849
TAGGTGCA	-0.0741
GCTAGGCA	-0.146
CGGAATTC	0.0496
CTGATAGC	-0.0429
AATGTGAC	0.0448
ATGATCCG	0.412
AATTTATA	0.257
AAACGTTC	0.0667
ATCGCTAA	0.0959
ACTAATAC	0.228
AATTTTCA	0.252
AAGTTTAC	0.154
CTCTAGCA	-0.0957
CTATTTCC	0.276
CGCCAGAG	-0.045
TAGAAAGA	-0.0722
AGAAAATC	0.232
GGAACACA	0.149
CGCCGCAC	-0.233
TAAATTGA	0.265
CCGGAACA	0.447
ACATAGCG	0.0674
ATTTTCCC	0.386

Sequence	PBM E-score
ATCGTTAA	0.24
CTGCACCC	-0.204
ATTTCCTG	0.3
TATTTAAA	0.301
AAATACTG	0.172
ATTTGGCC	-0.0178
AATGCATA	0.126
GAGTTAAA	0.0599
ACTACTGG	0.017
CTAATAAC	0.216
ACTATCAT	0.242
AAAATTCG	0.279
CCGCGAGC	-0.194
AGTAGATA	0.311
CGGAATAC	0.186
ACAAATAA	0.265
AATTTATG	0.317
GAACATCC	0.303
TAAAAATA	0.285
CAGACTTA	-0.189
ATAATGAA	0.331
AGATCAAA	0.111
ACAGCTAG	-0.105
GGGATTAA	0.411
AGCTGAAT	0.135

Sequence	PBM E-score
CACTGATC	0.0744
AAACGGAC	-0.102
CTCCTCGC	-0.257
AAAGTTGG	0.0498
AAATAGTT	0.227
GTTAGTTA	0.262
GCTACGCC	-0.239
AAATTAAG	0.144
AGAAATCC	0.0392
CTATTAAA	0.196
GTAGGACA	0.012
ACATAATC	0.205
ATGCGGCA	-0.0591
ATCTTCAG	0.185
CTTGTGCC	-0.354
AAAAATAC	0.304
ATTTTTTG	0.274
GAAATTGA	0.289
AGTTTATG	0.2
ACGTTCTA	-0.0975
AGGAACAT	0.399
CTCAAGTA	0.0799
ATATTTGC	0.222
TATTTCAA	0.338
ACGGAAGT	0.0483

Sequence	PBM E-score
CGGGATTC	-0.0497
AGCACAAG	-0.0143
ATGAACAT	0.217
AAGCCCTA	-0.124
ACGCACAC	0.157
AATTAACT	0.219
CAAAATAG	0.0554
CCGGAAAC	0.14
TACTGGCA	-0.0764
GGGATAAA	0.317
ATAATCAA	0.229
AAATAAGG	0.00755
AAAAACCT	0.307
CTTCCATC	-0.00237
TCTGTCCA	-0.0429
GTGGCTAA	0.0232
AAATAATC	0.341
AACGACTC	-0.219
GTGGCTGA	-0.183
AATTTATC	0.398
AAACTTCG	0.0988
CAGGAAAA	0.387
GTAGTAAA	0.188
CTTCAGCC	-0.13
CTTGCATC	-0.144

Sequence	PBM E-score
CATTATCG	0.0618
ATTAATAC	0.306
AGAGTAAA	0.0304
ACTTGGAG	-0.0202
GGACCGAA	0.061
ACAATTCG	0.0965
GTGTAAAC	-0.00524
AAATTAAC	0.251
ATCTAAGC	0.0351
CGAAGCGA	-0.0591
CATATTGA	0.0393
AATTAAGT	0.305
GAATAAAA	0.207
ATAGGTGG	-0.108
ATTTTACA	0.0461
CGGGTAGA	-0.0322
CCCACAAC	-0.108
AGAGCGTC	-0.081
ACATAAGC	0.0339
ACCATCGG	-0.118
AATATATT	0.411
AAATCTCT	0.152
GATCAAGA	0.0926
GCATAGCA	0.0192
AGTATTCA	0.142

Sequence	PBM E-score
CGCCCCCC	-0.434
CATTGTTC	0.31
GTGTGTTA	0.292
ACTGTGCA	0.031
ATTAAATG	0.347
TAAGCTTA	0.102
GCGGATAC	0.0188
AGTAGACT	-0.0063
CTTTGGTC	0.0811
AATTGACG	-0.0634
ACAAAGAC	0.0319
GATGCTCA	-0.113
ACTAATAG	0.2
ACCCGAAG	-0.0833
CATATTCA	0.0595
CTTGCTGA	0.0188
GGAACAAC	0.454
ACGATTAA	0.141
ATAAGGAA	0.0859
CATCTGTA	-0.105
GGCCACCC	-0.214
TATTAATA	0.101
ATGATCCA	0.162
ACGAGGAC	-0.181
GTGGAAAA	0.298

Sequence	PBM E-score
CCTTACCA	-0.00851
TTCGCAAA	0.225
ATAATGGG	0.152
ATTTAGTA	0.376
CCATACGA	0.0671
CCCACCTC	-0.244
ATCCACAT	0.224
AAAATGGG	-0.032
AATGGTCA	0.205
GATATTAA	0.251
AAATGGCA	0.101
CGCTGCAG	-0.12
AGTTTTTA	0.181
AAGTCTAT	-0.00931
GTATTTAA	0.267
ATTTTATC	0.325
GGGGCTCA	-0.219
GACAGATA	0.0702
AATTGACC	0.0241
ATATTTCG	0.269
AGTTACCG	0.0592
ATAGTAGC	0.16
CGGATGAG	-0.0297
ATATGAGC	-0.0174
AGGAACAC	0.193

Sequence	PBM E-score
GGCTCTAC	-0.185
AAATAGAT	0.289
AGATCTTG	-0.00564
AGCCCTCG	-0.314
AGAATATA	0.134
CATAAATA	0.169
GTTTTCAA	0.146
CAATAGTA	0.168
CTACTGGC	-0.052
TAGGAATA	0.194
ATAATCTG	0.117
TCGGAAGA	0.193
GCGCACAA	-0.0152
CCGTTGCG	-0.192
ATAGATTA	0.329
GAAATTAC	0.255
AAACTTCC	0.068
GGGAATAA	0.355
AGTAATAA	0.18
GATTGCAA	0.171
ACCTAGCA	0.0895
CATTGAAG	-0.0671
ATAAATAG	0.254
CGCATAAA	0.297
AACTACTG	0.126

Sequence	PBM E-score
GACGATTA	-0.0748
ATGTATTG	0.266
AAAGCTAG	0.103
CTCTTCGA	0.0693
ATAGCTGG	-0.0109
CAAATATA	0.281
AAATTGTT	0.317
GACTTATC	-0.152
CAAATTAA	0.212
CGTGACAC	-0.127
CATACAAA	0.246
CTGCTCTC	-0.153
AGGGAAAA	0.296
AATAATGT	0.183
TGATAAAA	0.299
AGCTAAGG	-0.119
ATACATAC	0.0684
AAAATCAT	0.31
GGCTGAGA	-0.171
GGGATAAC	0.00039
ATATAAAT	0.34
ACATATTA	0.349
GGGAAATA	0.137
CGAGGCAC	-0.109
AGGAGCGG	-0.359

Sequence	PBM E-score
AACTATAT	0.335
CTTACTAA	0.143
CACCAACC	-0.105
AGCTGGTA	-0.142
AAACTCCG	0.17
CCTGCTCA	-0.156
TAATATTA	0.342
ATGTTAAA	0.289
ACTTTTAA	0.125
AGGAAGAT	0.323
CAAAATTA	0.182
AGAACTAG	-0.084
GTATAATA	0.207
ACGCAACG	0.0621
AATGTCAA	0.00312
GAAGATAA	0.319
GTAATTTA	0.218
ATACTTTG	0.297
AGGATAAA	0.427
AATATTCC	0.45
GGAATAAC	0.453
ACTTATAT	0.328
TACAAACA	0.29
GAATCACC	0.136
GCTATTTA	0.132

Sequence	PBM E-score
ACATTAAT	0.235
CCTTTGCA	0.0151
TAAGATAA	-0.0896
GTAAAATA	0.269
ACTAGATA	0.304
CTATGATA	0.113
GGAGGGAC	-0.188
ATATTGTC	0.215
AACCATTC	0.166
AATTATCA	0.324
AAATAACT	0.294
ATTTACCG	0.132
AAATAAGC	0.0677
ATGCACGA	-0.021
AAAATTTC	0.132
TATTACGA	0.297
CCAAGCTC	-0.0526
AATATTGA	0.329
CATGTAAG	-0.0133
TTACCAAA	0.235
CATTAACA	0.139
ATTGAAAA	0.289

— the supplement of paper PMC3334620
